# Yp Topo-I inh = Y. pestis Topo-I inhibition via cleavage products | Y. pestis Topo-I cleavage product accumulation, plate reader | activity, % at 10 µM | 360,000 compounds, 0.064% hits; in the data active means activity above about 50%, passing the limit was not always enough
# PrP UTR inh = suppresses PrP 5' UTR mRNA reporter expression; cell-based PrP 5' UTR mRNA reporter, plate reader; inhibition, % (no concentration beside the values); 340,000 compounds, 0.35% hits; AID 488862; in the data active means inhibition above about 52%; further: 0 = median of the neutral control wells
# TcdB GH inh = TcdB glycohydrolase inhibition | P18177 | TcdB glycohydrolase enzymatic assay, plate reader | inhibition, % at 9.99 µM | 350,000 compounds, 0.24% hits | AID 652162; in the data active means inhibition above about 10%
# UGM FP inh = blocks M. tuberculosis UGM enzyme | 320,000 compounds, 0.06% hits | purified UGM, fluorescence polarization probe displacement | inhibition, % at 10 µM; in the data active means inhibition above about 10%, passing the limit was not always enough
# Vc quorum ag = quorum light induction in luxS cqsA deficient V. cholerae. V. cholerae BH1578 lux reporter, luminescence, 6 h. activation, % at 18.7 µM. 350,000 compounds, 0.16% hits; in the data active means activation mostly above about 9.7%, no sharp cut-off
# PrP UTR cherry = prion 5' UTR mRNA inhibition, cherry-pick retest. cell-based prion protein 5' UTR reporter, plate reader. 1,100 compounds, 48% hits. shares compounds with PrP UTR inh. AID 504592. inhibition, % at 2.5 µM; in the data active means inhibition above about 54%
# Starred values were filed as active, the others as inactive; i = inactive; nt = not tested or not shown. Most compounds without a hit are left out; they make up all but 0.65% or so of the library.
SMILES,Yp Topo-I inh,PrP UTR inh,TcdB GH inh,UGM FP inh,Vc quorum ag,PrP UTR cherry
CCOC(=O)c1ccc(NC(=O)COc2ccccc2CNCCO)cc1,3,74*,0,-1,0,2
Cc1ccc(/C=C2/SC(=S)N(c3ccc(S(=O)(=O)Nc4nccs4)cc3)C2=O)cc1,-1,83*,1,4,-4,-35
CC(C)c1ccccc1NC(=S)N1CCN(S(=O)(=O)c2cccs2)CC1,-7,87*,3,4,0,-7
Cc1c(C(=O)OC2CCCC2)[nH]c2c1C(=O)CC(c1ccco1)C2 (stereo not given),-4,61*,1,1,0,73*
COc1ccc(CN(C)C[C@H]2OCCCC[C@H](C)Oc3ccc(NS(C)(=O)=O)cc3C(=O)N([C@@H](C)CO)C[C@@H]2C)cc1,nt,nt,0,nt,nt,nt
C[C@@H]1CN([C@@H](C)CO)C(=O)c2cccc(NC(=O)c3ccncc3)c2O[C@@H]1CN(C)C(=O)Nc1ccc(C(F)(F)F)cc1,nt,nt,0,nt,nt,nt
O=C(Cc1ccccc1)N[C@@H]1CC[C@@H](CC(=O)N2CCOCC2)O[C@H]1CO,nt,nt,-8,nt,nt,nt
CC(=O)CCC(=O)NCCc1ccccc1F,-1,85*,1,2,nt,-8
CCNC(=S)NNC(=O)c1cc(-c2ccc(OCC)cc2)nc2ccccc12,-1,58*,2,-1,i,27
O=C(Nc1nc2cc3c(cc2s1)OCO3)C1=COCCO1,-13,70*,1,3,0,64*
O=Nc1c2cc(-c3ccccc3)[nH]nc-2c2ccccc12,-3,0,1,nt,-1,nt
O=C(NCC(c1cccnc1)N1CCN(c2ccc(F)cc2)CC1)c1ccc2c(c1)OCO2 (stereo not given),9,-19,nt,1,i,nt
Cc1ccc(C(=O)O/N=C(\N)c2ccccn2)cc1,8,87*,1,0,0,94*
c1cc2c(cc1C1=NNC(=NC3CC3)SC1)OCCO2,4,91*,2,-1,0,91*
CCOc1ccc2nc(NC(=O)c3ccccn3)sc2c1,4,63*,1,-3,i,46
Nc1ccc(-c2cc3ccccc3c(=O)o2)cc1,-12,70*,2,4,-1,68*
C=Cc1cc(OC)c2c(c1)c(=O)oc1c2cc(OC)c2c(O)ccc(C3OC(C)C(O)C(C)(O)C3O)c21 (stereo not given),-6,68*,0,nt,i,75*
O=C(C[C@@H]1CC[C@@H](NC(=O)c2ccc(F)cc2)[C@@H](CO)O1)NCc1ccncn1,nt,nt,1,nt,nt,nt
O=C(NCc1ccccc1F)c1ccc2c(c1)OCO2,9,-19,nt,0,0,nt
CCOC(=O)C1=CN(Cc2cccc(Br)c2)S(=O)(=O)N(C)C1C (stereo not given),41,47,0,nt,3,nt
C[C@]12CC[C@H](O)C[C@H]1CC[C@@H]1[C@@H]2C[C@@H](O)[C@]2(C)[C@@H](C3=CC(=O)OC3)CC[C@]12O,5,59*,-4,1,i,66*
O=C(C[C@H]1C[C@@H]2c3cc(NS(=O)(=O)c4ccccc4)ccc3O[C@@H]2[C@H](CO)O1)NC1CCCCC1,nt,nt,-5,nt,nt,nt
C[C@H](CO)N1C[C@H](C)[C@@H](CN(C)C(=O)Nc2ccccc2)Oc2cc(C#CC3(O)CCCC3)ccc2S1(=O)=O,nt,nt,0,nt,nt,nt
Cn1cnnc1SCC(=O)c1cc2ccccc2o1,-2,-33,0,0,-3,nt
CCOc1ccc(C(=O)C(c2ccccc2)N2CCOCC2)cc1 (stereo not given),1,82*,nt,1,-1,-1
SMILES,Yp Topo-I inh,PrP UTR inh,TcdB GH inh,UGM FP inh,Vc quorum ag,PrP UTR cherry
COc1cccc(-c2ccc([C@H]3[C@@H](C#N)N(C(=O)Cc4ccccc4)[C@@H]3CO)cc2)c1,nt,nt,0,nt,nt,nt
COC(=O)c1ccc(CCc2cc(O)c(Br)cc2O)cc1,-9,87*,-16,nt,-1,-29
CCCC#Cc1ccc([C@H]2[C@H]3CN(C(=O)c4ccccc4)CC(=O)N3[C@H]2CO)cc1,nt,nt,1,nt,nt,nt
CC1CC(C)(O)CC(C(O)CC2CC(=O)NC(=O)C2)C1=O (stereo not given),7,64*,0,nt,i,61*
C[C@H]1CCC/C=C/C2C[C@H](O)CC2[C@H](O)/C=C/C(=O)O1 (stereo not given in full),1,81*,nt,-2,-1,90*
COc1ccc2cc3c(N)nn(C(=O)c4ccc(F)cc4)c3nc2c1,-6,15,2,0,-1,nt
Nc1ccc(NC(=S)Nc2ccccc2)cc1,2,-25,0,-4,1,nt
O=C(Cc1ccccc1)N[C@H]1C=C[C@@H](CC(=O)N2CCOCC2)O[C@H]1CO,nt,nt,0,nt,nt,nt
COc1ccc(C(=O)c2cc([N+](=O)[O-])ccc2N2CCOCC2)cc1,-6,83*,1,2,0,80*
Cn1c(=O)c2c(nc(CN3CCN(c4ccccc4F)CC3)n2CCCc2ccccc2)n(C)c1=O,-3,83*,nt,3,i,-3
Cc1ccccc1S(=O)(=O)N[C@@H]1CC[C@@H](CCn2cc(-c3ccc(F)cc3)nn2)O[C@@H]1CO,nt,nt,2,nt,nt,nt
CC(C)C[C@H]1CNC(=S)N1CC1CCCN1C[C@H](Cc1ccc(O)cc1)N1C[C@H](Cc2ccccc2)N(CC2CCCCC2)C1=S (stereo not given in full),14,67*,0,nt,i,-3
CCOC(=O)c1cnn(-c2ccccc2)c1NC(=O)CN1CCOCC1,0,74*,1,1,i,-50
CCCC[C@@H](C)C[C@@H](C)C(=O)N(C)[C@@H](CC(C)C)C(=O)N[C@H](C(=O)N(C)[C@H](C(=O)N1C[C@@H](O)C[C@H]1C(=O)N1C(=O)C=C[C@@H]1C)C(C)C)C(C)OC(C)=O (stereo not given in full),2,85*,nt,nt,0,96*
Cc1ccc(C2(c3ccccc3)NC(=O)N(CC(=O)NCc3ccccc3)C2=O)cc1C (stereo not given),22,80*,-3,nt,-2,-4
Cc1ccc(N(CC(N)=O)C2SC(=O)N(C)C2=O)cc1 (stereo not given),8,-23,nt,-1,i,nt
O=C1c2cccc3c(N4CCCCC4)ccc(c23)C(=O)N1c1cccc(O)c1,28,-48,0,-3,0,nt
COC(=O)c1ccc(COc2ccccc2/C=N/Nc2cccc(C(=O)O)c2)cc1,21,77*,-7,nt,i,-34

# Source: PubChem (Broad Institute)
